Hits are enriched below; roughly 12% of the tested compounds scored in any of these assays.
JMJD2A Tudor – inhibitors of human JMJD2A Tudor domain; O75164; AlphaScreen JMJD2A-Tudor / H3K4me3 peptide binding; Potency, µM (titrated, usually from 114 µM), inactives show top-dose activity change, negative = inhibition, usual class: inhibitors; 4.4% of 390,000 active; note: potency is the fitted concentration of half-maximal effect; % is set by controls: 0 for no effect and ±100 for the full control effect; nearly all actives have a fitted effect of over 50% in size
G9a inh – inhibitors of human histone lysine methyltransferase G9a | Q96KQ7 | G9a H3K9 monomethylation, AlphaScreen, 2 h | Potency, µM (highest dose often 102 µM), for inactives: at the top dose activity, negative = inhibition, actives largely listed as inhibitors | 8.8% of 350,000 active | AID 504332; note: potency is the fitted concentration of half-maximal effect; % is set by controls: 0 for no effect and ±100 for the full control effect; nearly all actives have a fitted effect of over 75% in size
Target sequence (Q96KQ7 913-1193 limits assumed): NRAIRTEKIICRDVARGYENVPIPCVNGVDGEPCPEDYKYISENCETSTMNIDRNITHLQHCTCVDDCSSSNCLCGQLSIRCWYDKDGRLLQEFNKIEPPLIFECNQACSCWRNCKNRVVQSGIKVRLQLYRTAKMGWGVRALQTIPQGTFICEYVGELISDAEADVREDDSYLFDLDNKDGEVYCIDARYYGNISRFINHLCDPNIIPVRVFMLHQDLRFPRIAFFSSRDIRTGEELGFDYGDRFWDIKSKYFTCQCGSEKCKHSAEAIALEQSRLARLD
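AlphaScreen detection with an anti-monomethyl H3K9 antibody quantified product after a 2 h room-temperature reaction containing 500 nM biotinylated H3K9 peptide, 20 µM SAM and 20 nM enzyme, which had been preincubated 15 min with compound.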
PI5P4Ka inh – PI5P4K alpha (human) kinase inhibition | PI5P4Kalpha enzyme, ADP-Glo luminescence, 60 min; active compounds read low | max response, % | 1.2% of 330,000 active | AID 652105; active = max response of -50% or lower; inconclusive = between -30% and -50%; inactive = -30% or higher; note: value at the top dose of about 77 µM; % is set by controls: 0 for no effect and ±100 for the full control effect
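PI5P4Kalpha ADP-Glo assay; 5 microM ATP final; 60 min RT reaction; HEPES pH 7.4/EGTA/CHAPS, 5% DMSO; controls lacking substrate or enzyme; luminescent end-point.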
HP1b binding inh – inhibitors of HP1-beta chromodomain binding to methylated histone tails; AlphaScreen HP1-beta / biotin-H3K9me3 peptide binding; Potency, µM (top dose mostly 114 µM), without a hit: at the highest dose activity change, negative = inhibition, most hits filed as inhibitors; 0.56% of 390,000 active; note: potency is the fitted concentration of half-maximal effect; nearly all actives have a fitted effect of over 70% in size
Target sequence (P83916 whole entry, looked up): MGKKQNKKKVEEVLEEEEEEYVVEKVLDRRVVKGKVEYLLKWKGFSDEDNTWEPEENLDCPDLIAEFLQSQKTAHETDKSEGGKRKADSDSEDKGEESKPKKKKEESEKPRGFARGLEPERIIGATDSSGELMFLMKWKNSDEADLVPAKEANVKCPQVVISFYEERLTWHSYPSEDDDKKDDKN
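Compound inhibition of the preformed complex between 50 nM HP1-beta and 50 nM biotinylated H3K9me3 peptide was read by AlphaScreen. Buffer was PBS pH 7.4 with 0.01% Tween-20. Incubations ran 30 min at room temperature, with 10 ug/mL donor/acceptor beads.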
BAZ2B block – blocks human BAZ2B; Q9UIF8; 4.4% of 360,000 active; AlphaScreen BAZ2B-H3K14Ac peptide displacement; AID 504333; Potency, µM (highest dose often 114 µM), without a hit: at the highest dose activity change, negative = inhibition, hits mostly inhibitors; note: potency is the fitted concentration of half-maximal effect; % is set by controls: 0 for no effect and ±100 for the full control effect; nearly all actives have a fitted effect of over 60% in size
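Inhibition is scored as reduced AlphaScreen emission. The BAZ2B/b-H3(5-23)K14Ac complex (50 nM each) in PBS pH 7.4, 0.01% Tween-20 meets compound (up to 110 uM) for 30 min at RT before bead addition.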
PLK1 PBD block – blocks phosphopeptide binding to human PLK1 polo-box domain; Plk1 PBD binding of FITC phosphopeptide, fluorescence polarization; P53350; Potency, µM, without a hit: max response, negative = inhibition, actives largely listed as inhibitors; 2.8% of 360,000 active; AID 720504; note: potency is the fitted concentration of half-maximal effect; series mostly up to about 57 µM; % is set by controls: 0 for no effect and ±100 for the full control effect; nearly all actives have a fitted effect of over 65% in size
* hit, by the source's call; ? = inconclusive; . = not tested or not shown; [ ] = remark or other dose. Unless noted, calls come from the whole dose curve; as a rule, active = well fitted curve in the direction sought with a large enough effect; inconclusive = small, poorly fitted or top-dose-only effect, or another doubt; inactive = no such curve, though single readings can be large; an effect the other way counts as inactive or inconclusive.

SMILES	JMJD2A Tudor	G9a inh	PI5P4Ka inh	HP1b binding inh	BAZ2B block	PLK1 PBD block
CN(Cc1ccco1)c1nc(-c2ccccc2C(F)(F)F)nc2ccccc12	.	1%[0.501 µM]	.	.	.	.
NC(=O)c1ccc[n+](CC(=O)c2ccccc2)c1	-13%	?	-5	62%	-24%	-4%
O=C(/C=C/c1ccc(Br)o1)NCCCN1CCOCC1	-10%	22µM*	5	17%	?	-16%
CCOC(=O)c1cc(-c2ccc(C)cc2)n(CCC(=O)NCc2ccccc2)c1C	-9%	2%[59 µM]	.	53%	-22%	.
COc1ccc(NC(=O)CC2C(=O)N(c3cccc(OC)c3)C(=O)N2Cc2ccc3c(c2)OCO3)cc1 (stereo not drawn)	-23%	-7%[59 µM]	.	10%	-7%	.
c1ccc(-c2cn(C[C@H]3CC[C@@H]([C@@H]4CC[C@H](Cn5cc(-c6ccccc6)nn5)O4)O3)nn2)cc1	-20%	17%	2	70%	-3%	-12%
COc1ccc2[nH]c(C)c(CCN(Cc3cccs3)C(=S)Nc3ccc(F)cc3)c2c1	?	?	-9	?	?	-18%
O=C(Nc1cccc(C(F)(F)F)c1)C1CC(=O)N(Cc2ccco2)C1 (stereo not drawn)	.	.	2	.	.	1%
COc1ccc(C(=O)N2CCC(C(=O)N3CCN(Cc4ccccc4)CC3)CC2)cc1	-12%	34%	-7	9%	-11%	-7%
O=C(O)c1ccc(N2CC3CC(C2)c2cccc(=O)n2C3)c(NC(=S)Nc2ccc(Br)cc2)c1 (stereo not drawn)	-21%	32µM*	-13	-23%	2%	19µM*
Cc1cc(C)nc(SCC(=O)N2CCC(C(N)=O)CC2)n1	-8%	11%[12.7 µM]	.	38%	-1%	0%
CCCCCCNC(=O)CC(NS(=O)(=O)c1ccc(NC(C)=O)cc1)C(C)C (stereo not drawn)	-3%	40µM*	.	44%	2%	-8%
Cc1ccc(/C=C(\C#N)C(=O)Nc2cccc(C)n2)cc1	-8%	3%	7	31%	-6%	-3%
Cc1c(C(=O)N(C)C)c2ccc(Cl)cc2n1O	-9%	3.2µM*	4	13%	4%	-23%
CC[n+]1c(/C=C2/C=C(C)CC(C)(C)C2)sc2ccc(OC)cc21	50µM*	-37%[12.7 µM]	?	20µM*	56µM*	21µM*
Cc1nc2nc(SCC(=O)NCc3ccccc3)nn2c(C)c1Cc1ccccc1Cl	-10%	0%[59 µM]	.	39%	-2%	.
O=C(CSc1ccsc1[N+](=O)[O-])N1CCCCCC1	-13%	45µM*	-14	4%	.	-25%
COCCN(C(=O)c1ccc(OCC(C)C)cc1)c1c(N)n(Cc2ccccc2)c(=O)[nH]c1=O	-8%	35µM*	-2	12%	-1%	-11%
COc1ccc(N/N=C(/C(C)=O)N2CCCc3ccccc32)cc1	35µM*	.	2	?	?	9%
COc1ccc(NC2c3ccccc3C(=O)N2Cc2ccc3c(c2)OCO3)cc1 (stereo not drawn)	40µM*	45µM*	-2	?	50µM*	-14%
COc1ccc(NC(=O)C2CCCN2C(=O)NC2CCCCC2)c(OC)c1 (stereo not drawn)	3%	18%	-3	53%	-13%	5%
COc1ccc(CNc2ncc(-c3ccc(F)cc3)n2C)c2ccccc12	20µM*	10µM*	-1	?	50µM*	7%
C#CCSC1=C(C#N)C(c2cccs2)C(C(=O)OCC)=C(C)N1 (stereo not drawn)	-9%	1%[12.7 µM]	.	38%	19%	-23%
CC(O)Cn1c(N2CCCC2)nc2c1c(=O)[nH]c(=O)n2C (stereo not drawn)	2%	13%	-20	36%	-3%	6%
CC1Cc2cc(S(=O)(=O)CCC(=O)Nc3ccc(Cl)cc3F)ccc2N1C(=O)C1CC1 (stereo not drawn)	-12%	-8%[59 µM]	.	8%	-18%	.
SMILES	JMJD2A Tudor	G9a inh	PI5P4Ka inh	HP1b binding inh	BAZ2B block	PLK1 PBD block
CCc1cc2c(SCC#N)ncnc2s1	?	.	-19	0%	7%	27µM*
CN(C)CCN(C(=O)C1CCN(S(=O)(=O)c2cccs2)CC1)c1nc2ccc(F)cc2s1	?	28µM*	-1	-17%	?	3%
O=C(Nc1ccncc1)Nc1cccc(Cl)c1	-6%	.	14	46%	-3%	-3%
COCCCNC(=O)c1ccc2c3c(onc13)-c1ccccc1C2=O	50µM*	.	-7	?	20µM*	5.3µM*
Cc1[nH]n(-c2ccccc2)c(=O)c1N=O	-12%	-8%[12.7 µM]	-3	23%	-28%	-6%
COc1ccnc(Oc2ccccc2)c1C(=O)N/C=N/OCc1ccccc1F	-13%	.	-5	-7%	0%	-22%
COc1ccc(/C=C2/C(=O)N(c3c(F)c(F)c(F)c(F)c3F)N=C2C)cc1	-21%	27%[0.501 µM]	-4	-11%	-4%	6.7µM*
COc1ccccc1NC1=C(Cl)C(=O)N(c2ccccc2)C1=O	?	45µM*	-3	-28%	?	0%
CCC(c1nc2ccccc2c(=O)n1-c1cccnc1)N1C(=O)c2ccccc2C1=O (stereo not drawn)	-11%	-2%[59 µM]	.	8%	2%	-5%
O=C(CSc1ccc(-c2ccccn2)nn1)NC1CCCCC1	3.5µM*	31%	1	30%	4µM*	-5%
c1ccc2nc(-c3ccncc3)ccc2c1	4%	17%[59 µM]	.	26%	8%	-9%
Cc1ccccc1Cn1c(CN2CCC(C(=O)NCc3cccnc3)CC2)cc2ccccc21	-34%	-32%[59 µM]	.	7%	?	.
O=C(N/N=C\c1ccc(Oc2ccccc2)cc1)c1csnn1	-17%	0.89µM*	-6	42%	0%	-1%
Cc1csc(SCC(=O)Nc2cc(S(=O)(=O)N3CCOCC3)ccc2N2CCOCC2)n1	-7%	3%[12.7 µM]	0	48%	3%	3%
COc1ccc(Br)cc1/C=N/NC(=O)CN1CCCCC1	1%	.	-2	26%	2%	5%
CC(C)(C)c1ccccc1OCCCCN1CCCC1	-6%	-8%	-1	33%	0%	-1%
O=C(Nc1ccc(N2CCCC2)cc1)c1ccc(Cl)cc1Cl	-13%	-36%	1	32%	-10%	-15%
O=C(NC(=S)Nc1cccc2cc(O)ccc12)c1ccccc1Br	?	32µM*	8	-12%	?	-3%
O=C(NCCCN1CCCC1=O)C1CCN(S(=O)(=O)c2ccc(Cl)cc2)CC1	-4%	17%[12.7 µM]	1	28%	4%	-9%
CC(=O)Oc1ccc(C(=O)Nc2cccc(-c3nnc(-c4ccco4)o3)c2)cc1	-20%	50µM*	-2	17%	-29%	-6%
CCOc1ccc(S(=O)(=O)NCc2ccccn2)cc1NC(=O)c1ccccc1	7.9µM*	-5%	4	15%	-31%	5%
COc1ccc(C(=O)N/C(=C\c2cn(C)c3ccccc23)C(=O)NCCCN2CCOCC2)cc1	-32%	9%[0.0925 µM]	1	21%	-12%	-10%
Cc1cc(N/N=C/c2ccc(F)cc2)nc(NCc2ccccc2)n1	-20%	.	-14	-5%	-34%	7%
